Source: the OligoGym collection
Note: reference of the scale not given here.

Each sequence was assayed against CMIP (assay: pooled miR-30 sensor sort-seq; sequence = guide strand). Settings: shRNA.
Work on TTTTTGGTCTTGTAACAGGAGC yielded a sensor-assay potency score (higher = more potent) of -1.29.
Sequence TAAACTGCAGAGACTCTTCATG has a sensor-assay potency score (higher = more potent) of 0.214.
Sequence TTGGAGGGCAGTGTTAGCCTGG has a sensor-assay potency score (higher = more potent) of -0.584.
Work on TCGATGACCACCATGGACCGGG yielded a sensor-assay potency score (higher = more potent) of -0.357.
In the case of TTCAAGACAACTTCCCAGCGGC, the sensor-assay potency score (higher = more potent) is reported as -0.119.
For TTGTATTCCAGCATCAAGCACA, the sensor-assay potency score (higher = more potent) was -0.524.
Sequence TTGGGTGTCGTTGTTGTCGATG has a sensor-assay potency score (higher = more potent) of -0.39.
With TTGCTGAGAAAGGTCCGCGGGT the sensor-assay potency score (higher = more potent) was -0.793.
TTTTTTGGTCTTGTAACAGGAG was tested, and the sensor-assay potency score (higher = more potent) was -0.0686.

These sequences were tested against CMPK1 in the same assay as above. Settings: shRNA.
TACAACTTTGTACAAGTTGTAG showed a sensor-assay potency score (higher = more potent) of -1.32.
For TATTCTTCTGAGCATTGGCAGC, the sensor-assay potency score (higher = more potent) was -1.31.
In the case of TTAGAAGCATCTATTTTCTTGA, the sensor-assay potency score (higher = more potent) is reported as 0.0499.
For TACATCTGCCTTCCCATCCATG, the sensor-assay potency score (higher = more potent) was -0.919.
For ATAAACACTAAAATGCTCCTAA, the sensor-assay potency score (higher = more potent) was 0.491.
Work on TATCTCAACTGGTACAATCTTT yielded a sensor-assay potency score (higher = more potent) of -0.621.
Work on TTGTTTACCAAACACATTGTGC yielded a sensor-assay potency score (higher = more potent) of -0.615.
Work on TCAACTGGTACAATCTTTCCTT yielded a sensor-assay potency score (higher = more potent) of 0.503.
Sequence TTTACCAAACACATTGTGCAAG has a sensor-assay potency score (higher = more potent) of -0.707.
TTAATAAACACTAAAATGCTCC showed a sensor-assay potency score (higher = more potent) of -0.407.
Sequence TTAAGTTTTCTCATCTTTCTAC has a sensor-assay potency score (higher = more potent) of 0.568.

What follows are sequences tested against CMPK2 in the same assay as above. Settings: shRNA.
Sequence TTCTTCCCTGGTCTTCTCCATG has a sensor-assay potency score (higher = more potent) of -1.63.
TTCATCATCAAAGATCTTCCTC showed a sensor-assay potency score (higher = more potent) of 0.515.
TGACTTTAAGAGGACAGCCTTA was tested, and the sensor-assay potency score (higher = more potent) was -1.08.
TAATACCGTCTGCAGGACCTTT was tested, and the sensor-assay potency score (higher = more potent) was -1.41.
TTGACGAAACACACTGTTGGCC gave a sensor-assay potency score (higher = more potent) of -0.221.
TTTGACGAAACACACTGTTGGC was tested, and the sensor-assay potency score (higher = more potent) was -0.342.
Sequence TACCTGTCTACAATCACAGGAG has a sensor-assay potency score (higher = more potent) of 0.285.
With TGGTAGGACATTTCTACCTTTT the sensor-assay potency score (higher = more potent) was -1.68.
For TTTTGGGCACTGGTCGACCAGG, the sensor-assay potency score (higher = more potent) was -1.61.
For TCAAGTTCTGCTTCTTCCCTGG, the sensor-assay potency score (higher = more potent) was 0.42.
TTTCAAACAACATCTAATCTAG showed a sensor-assay potency score (higher = more potent) of -0.108.
TCCTTCGATGGCAACAACCTGG was tested, and the sensor-assay potency score (higher = more potent) was -1.1.

Each sequence was assayed against CMYA5 in the same assay as above. Settings: shRNA.
With TTTTTCTTCACTGTGATCTGGC the sensor-assay potency score (higher = more potent) was 0.846.
TTACTTCTTGATCATCTTGTGG showed a sensor-assay potency score (higher = more potent) of -0.871.
With TATGACTTCTCTTTCTCCGTGG the sensor-assay potency score (higher = more potent) was 0.895.
TTTCTAACACTAGATTTCCTTC was tested, and the sensor-assay potency score (higher = more potent) was -0.717.
TAATACTAGATTTCCTTCCTGA was tested, and the sensor-assay potency score (higher = more potent) was 0.791.
In the case of TGAATCAATGACATCTTCCTTG, the sensor-assay potency score (higher = more potent) is reported as 0.597.
TAACACTAGATTTCCTTCCTGA was tested, and the sensor-assay potency score (higher = more potent) was 0.81.
Work on TTCACTTTCTTCCTGATCGATT yielded a sensor-assay potency score (higher = more potent) of -0.264.
